Consider 42 sequences from PMC7819943, “Rice protein-binding microarrays: a tool to detect cis-acting elements near promoter regions in rice”.

The full ranking holds about 68,000 sequences; the median of “fluorescence intensity (a.u.)” is about 9,100, and the highest 2% start at about 16,000. Many of the other results were omitted from the sample, so the highest values are more common in it than they were.

For this assay, the target named is OsWRKY34 (Oryza sativa, UniProt Q0JBA9 1-250). As to the kind of experiment: protein-binding microarray (RPBM); PBS, 2% BSA, 51.3 ng/ul salmon testes DNA, 50 uM zinc acetate, 200 nM TF, 25 C, 1 h; high values mean tight binding. Particulars: protein: recombinant; tags: N-terminal polyhistidine and DsRed monomer fusion (pET32a); label: CyDye5-dUTP incorporated in the synthesized complementary strand; 3' TTTTT single-stranded linker to array surface; dsDNA, one strand shown. A digest of the protocol: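 The binding signal for each feature is its fluorescence intensity in arbitrary units. An Axon 4000B scanner was used to read a custom Agilent array that had been made double-stranded with Cy5-dUTP primer extension, blocked with 2% BSA, incubated at 25 °C for 1 h with 200 nM protein in PBS, 2% BSA, salmon testes DNA and 50 µM zinc acetate, and washed. The protein was an N-terminal polyhistidine–DsRed transcription factor fusion from E. coli BL21-CodonPlus, purified on Ni–NTA.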
Chain of OsWRKY34 (Q0JBA9 entry or part of it): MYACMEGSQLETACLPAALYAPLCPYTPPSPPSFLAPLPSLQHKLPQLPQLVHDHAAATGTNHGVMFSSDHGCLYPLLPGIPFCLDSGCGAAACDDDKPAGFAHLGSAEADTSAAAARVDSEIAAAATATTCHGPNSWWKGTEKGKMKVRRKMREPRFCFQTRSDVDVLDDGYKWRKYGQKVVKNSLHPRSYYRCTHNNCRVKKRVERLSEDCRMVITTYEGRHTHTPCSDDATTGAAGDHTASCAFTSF
Consider “CTCGTGTGTCTTGCGGGCGGGTGATCTTTCCACATACAGACGGAGTCACCTAGTGCAG”, for which the binding signal was 19200 fluorescence intensity (a.u.).
Then “GTCTCGTGGCACCTCAATTTATTAATCACTACCCCTATACCGGAGTCACCTAGTGCAG”, with 8710 fluorescence intensity (a.u.); and “TTCTTTCCGTTGTGCTTGCTGCTTTTCTCTACTACCTTTTCGGAGTCACCTAGTGCAG”, with 9900 fluorescence intensity (a.u.); and “AAACTCTCACTCGCTCACTCACACCTCACACGCTGCTGCTCGGAGTCACCTAGTGCAG”, with 8070 fluorescence intensity (a.u.).
Turning to “ACTGTCCACTCACTTTTTCTTCACCCAGGAGACGAAATTTCGGAGTCACCTAGTGCAG”, the binding signal was 11200 fluorescence intensity (a.u.).
As to “ATTCCTATATTTTTCCTATGTTTTGTAATCCTCTGTTTTACGGAGTCACCTAGTGCAG”, the binding signal is 12600 fluorescence intensity (a.u.).
Then “CTCACCATTTCATTTTATTTTTCATTTTTCACCACAAATTCGGAGTCACCTAGTGCAG”, with 9050 fluorescence intensity (a.u.); and “CTGCCATCGCGTCGGCGTCGCGCCGCTGCCGTTGACCGTGCGGAGTCACCTAGTGCAG”, with 16700 fluorescence intensity (a.u.).
“TACATGTGGGTCCCATGGGTTTTATTATCTTTTTCGGATCCGGAGTCACCTAGTGCAG”: the binding signal is 9360 fluorescence intensity (a.u.).
Regarding “GGGGTATGAAATGTTTTTTTTTTCCTTTACGTTTCTTTTTCGGAGTCACCTAGTGCAG”, the binding signal is 15400 fluorescence intensity (a.u.).
For the sequence “GGGTATTGTAGTAACTTCCTGTGCACCATCGGGGTTAAGACGGAGTCACCTAGTGCAG”, the binding signal is 10500 fluorescence intensity (a.u.).
On to “ACCTTTCTCACTACACGCCATTCCGCTCGCGTCCAATTGTCGGAGTCACCTAGTGCAG”, for which the binding signal is 10100 fluorescence intensity (a.u.).
Then “GAAGTGAATAGTAGAGGGTTTTGATGGGTTGGGAAGAGAACGGAGTCACCTAGTGCAG”, with 11200 fluorescence intensity (a.u.).
On to “GTGTTGGTGGCTCTGGCTGCGTCGACGTGCGCAGGGCGTTCGGAGTCACCTAGTGCAG”, for which the binding signal is 8050 fluorescence intensity (a.u.).
Then “AATAAAGTTGGGTGGTTGGGGCGCGCGATAGGAGTAAATCCGGAGTCACCTAGTGCAG”, with 17400 fluorescence intensity (a.u.); and “CAGTTTTTGAGGTAGAAGGGTATCATTGTAATTTTGCATCCGGAGTCACCTAGTGCAG”, with 8850 fluorescence intensity (a.u.).
Then “CCATCTCCTTCAGCCTTCGCTTCATCTGGTCGAGCTCCTGCGGAGTCACCTAGTGCAG”, with 9080 fluorescence intensity (a.u.); and “GCCTTTTTAACTTGTGCGACCGGTGTTCCGGGATTTTGGGCGGAGTCACCTAGTGCAG”, with 10900 fluorescence intensity (a.u.); and “GGCAATGCTTCACCGTCGCTTGCACCCCTTTCTCATGTGTCGGAGTCACCTAGTGCAG”, with 9790 fluorescence intensity (a.u.).
For “TAGCTTTGGAGGAGGAGGAGGAGGAGGGGCGCGAGCCATGCGGAGTCACCTAGTGCAG”, the binding signal was 10800 fluorescence intensity (a.u.).
Then “AGGATTCAATTTGGACTTTGGTGGAGGGGAGGGGCTGCTGCGGAGTCACCTAGTGCAG”, with 22100 fluorescence intensity (a.u.); and “TATTTTTGGGTTGGGTTTGGGTTGGGTTGGGTCGAGTTGGCGGAGTCACCTAGTGCAG”, with 26100 fluorescence intensity (a.u.).
Then “CCTTCTTTCCCTTTTCCCATCTGGCAAGATTTTTCTTATTCGGAGTCACCTAGTGCAG”, with 9610 fluorescence intensity (a.u.).
For the sequence “AGGTGATGTTTGGGGTCGTTGGGTTGGTCCGCGTTCTTGCCGGAGTCACCTAGTGCAG”, the binding signal was 17400 fluorescence intensity (a.u.).
Then “TCATTTGATTTATTGTTAAATATATTTTTATGTATACATACGGAGTCACCTAGTGCAG”, with 8550 fluorescence intensity (a.u.); and “CACACTGTGCACGCCATTCTTATCTTGTCTAGCTTCATCTCGGAGTCACCTAGTGCAG”, with 16600 fluorescence intensity (a.u.).
Then “TTTTATAAATTCGAGCGTGTGCGGGTTTCGTTTTCTCACTCGGAGTCACCTAGTGCAG”, with 9840 fluorescence intensity (a.u.); and “TAGATGACGTCGTTGACTTTTTCTCACATGTTTGACCATTCGGAGTCACCTAGTGCAG”, with 28800 fluorescence intensity (a.u.); and “GGTTTCAAGAAAAGGAAAAGAAAAACTAAACGTAGTATAACGGAGTCACCTAGTGCAG”, with 11300 fluorescence intensity (a.u.).
As for “CACTCCTGCTGCCGTCCAGTTGCAATTGCGTTTTCTCCTTCGGAGTCACCTAGTGCAG”, the binding signal is 16700 fluorescence intensity (a.u.).
Then “CTAGGGTTAGGGGTTTGGGTGGGGAAATTTTCACGAGGGACGGAGTCACCTAGTGCAG”, with 14600 fluorescence intensity (a.u.); and “AAGTACTCCCTCCGTATTTTAATGTATGACGCCGTTGACTCGGAGTCACCTAGTGCAG”, with 9690 fluorescence intensity (a.u.).
Then “TCGTAGGGTGCGGGGTGGCTGCCTGTCTCCTTCGCCTCGCCGGAGTCACCTAGTGCAG”, with 9680 fluorescence intensity (a.u.); and “GTTCATCAATCTACTGTACTGGCCTCCTTCTCAGCTCTCACGGAGTCACCTAGTGCAG”, with 9300 fluorescence intensity (a.u.); and “GCCACAGCTCTTGATTTCTCGCTGGATCCTGGTTTTCACCCGGAGTCACCTAGTGCAG”, with 8430 fluorescence intensity (a.u.).
In the case of “ATGTCATGTCATGTCGCATATCTCCCATGTCTTGGCACGACGGAGTCACCTAGTGCAG”, the binding signal is 9540 fluorescence intensity (a.u.).
Regarding “TTTTAAGTATAATTTCTCTATAATTTGACAATGTGGTGCTCGGAGTCACCTAGTGCAG”, the binding signal is 8550 fluorescence intensity (a.u.).
As to “GAGGTGGTGGAGCGAGGTGGAAGAGGGCGCGGGTGGCGGGCGGAGTCACCTAGTGCAG”, the binding signal was 9480 fluorescence intensity (a.u.).
Then “TTCATTTTCAATTCCCGTCCTCATTCTTCTTATGATATTTCGGAGTCACCTAGTGCAG”, with 8930 fluorescence intensity (a.u.); and “GCATCCGTGTCCTTTGCCGAAGCCGAAGGCCCGCTCTCTCCGGAGTCACCTAGTGCAG”, with 8900 fluorescence intensity (a.u.).
Then “CTCTACTTCTAATGTTCCTTATTTTTTTTCCGAGTTTCTACGGAGTCACCTAGTGCAG”, with 9390 fluorescence intensity (a.u.); and “GGCCGGGGAGGGAGGGGCGCCGTCGTCCTGCTGCATCCTGCGGAGTCACCTAGTGCAG”, with 20700 fluorescence intensity (a.u.).
